# Measurements from PubChem BioAssay (Tox21).
# Where “and” joins values, the source holds several entries; their conditions need not be identical. Identical values can stand only once. Records with an inconclusive call do not appear. A call without a number means that no potency is given here. Some structures have more than one record in an assay (separate samples or runs), and their calls can disagree. Calls of active or inactive are those of the source. Unless noted, the call rests on the fitted dose curve; in most records, active means well fitted curve in the direction sought with a large enough effect in the repeat runs; inconclusive means weak or mixed curves; inactive means no such curve, though single readings can be large; an effect the other way counts as inactive or inconclusive.
# What was measured:
# [1] = qHTS assay to identify small molecule antagonists of the sonic hedgehog signaling (Shh) pathway (AID 1259369; calls by dose curve; further: nearly all actives have a fitted effect of over 45% in size; further: potency means the concentration at half of the fitted maximal effect); conditions: NIH/3T3 Gli1-Luc reporter, Shh antagonist, luminescence 24 h; series mostly up to 92.4 µM
# Summary of the method: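 Antagonist mode: compound added to 3T3 Gli1-Luc cells followed by conditioned-medium stimulation, 24 h at 37 C, 5% CO2. Inhibition taken as loss of Gli1-driven luciferase luminescence.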
# [2] = molecular target: Estrogen receptor beta (Homo sapiens) (UniProt Q92731); assay: qHTS assay to identify small molecule agonists of the estrogen receptor beta (ER-beta) signaling pathway (AID 1259377; active means well fitted activation curve with a large enough effect in the signal ratio in the repeat runs, not every such curve was filed as active; the % refers to the signal ratio; further: potency means the concentration at half of the fitted maximal effect); conditions: ER-beta-UAS-bla HEK293T, beta-lactamase FRET ratio, 16 h; series mostly up to 92.4 µM
# Sequence of Estrogen receptor beta (Homo sapiens) (Q92731 whole entry, looked up): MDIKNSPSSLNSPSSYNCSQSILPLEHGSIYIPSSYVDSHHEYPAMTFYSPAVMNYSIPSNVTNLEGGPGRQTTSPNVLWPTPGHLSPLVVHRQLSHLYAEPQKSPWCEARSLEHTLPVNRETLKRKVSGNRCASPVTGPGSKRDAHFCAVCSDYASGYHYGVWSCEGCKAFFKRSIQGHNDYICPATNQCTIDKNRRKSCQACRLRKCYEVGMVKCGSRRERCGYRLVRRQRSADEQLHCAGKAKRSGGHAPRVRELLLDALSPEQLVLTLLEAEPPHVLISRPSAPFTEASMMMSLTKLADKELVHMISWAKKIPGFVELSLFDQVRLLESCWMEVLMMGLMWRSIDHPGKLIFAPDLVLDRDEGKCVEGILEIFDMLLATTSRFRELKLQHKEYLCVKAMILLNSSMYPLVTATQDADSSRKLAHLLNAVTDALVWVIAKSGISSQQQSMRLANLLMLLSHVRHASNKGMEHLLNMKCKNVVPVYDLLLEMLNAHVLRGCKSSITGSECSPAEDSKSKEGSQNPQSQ
# Summary of the method: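 ER-beta-UAS-bla HEK293T (GripTite) cells carrying a UAS-driven beta-lactamase reporter, in medium with 2% charcoal-stripped FBS, were exposed to compounds for 16 hr at 37C; LiveBLAzer B/G FRET substrate was then added and fluorescence read after 2 hours at room temperature.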
# [3] = qHTS assay to identify small molecule agonists of the androgen receptor (AR) signaling pathway in the presence of an antagonist - cell viability counter screen (AID 1259379); conditions: MDA-kb2 viability, CellTiter-Fluor, 16 h; series mostly up to 92.4 µM; further: nearly all actives have a fitted effect of over 25% in size; further: potency means the concentration at half of the fitted maximal effect
# Summary of the method: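 Cytotoxicity counter-screen run in the same wells as the nilutamide-challenged (3.0 µM final) AR agonist assay in MDA-kb2 cells. Compounds tested at 15 concentrations for 16 h, 37 °C without CO2; CellTiter-Fluor fluorescence read.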
# [4] = qHTS assay to identify small molecule agonists of the estrogen receptor beta (ER-beta) signaling pathway - cell viability counter screen (AID 1259380); conditions: ER-beta-bla HEK293T viability, CellTiter-Glo luminescence, 16 h; series mostly up to 92.4 µM; further: nearly all actives have a fitted effect of over 30% in size; further: potency means the concentration at half of the fitted maximal effect
# Summary of the method: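 Cell viability counter screen: CellTiter-Glo luminescence (30 min, room temperature) measured in the same wells as the beta-lactamase readout, after 16 hr compound exposure at 37C of ER-beta-bla HEK293T cells in 2% charcoal-stripped FBS medium.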
# [5] = qHTS assay to identify small molecule antagonists of the estrogen receptor beta (ER-beta) signaling pathway - cell viability counter screen (AID 1259382); conditions: ER-beta-UAS-bla HEK293T viability, CellTiter-Glo luminescence, 16 h; series mostly up to 92.4 µM; further: nearly all actives have a fitted effect of over 55% in size
# Summary of the method: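 Cytotoxicity was measured in the same wells by CellTiter-Glo luminescence after 30 min at room temperature. Cells were ER-beta-bla HEK293T in charcoal-stripped serum, given compound together with 1 nM E2 and incubated 16 h at 37C.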
# [6] = qHTS assay to identify small molecule agonists or antagonists of the thyroid stimulating hormone receptor (TSHR) signaling pathway - wild type cell line counter screen (AID 1259384; calls by dose curve); conditions: HEK293 wild type, cAMP HTRF counter-screen, stronger effect = higher value; series mostly up to 92.4 µM
# Summary of the method: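 Wild-type Hek293 cells, 800/well, 18 h at 37C, then compound with Ro20-1724 for 30 min RT. cAMP by HTRF (cAMP-d2/anti-cAMP cryptate), 1 h RT, fluorescence read. 15 concentrations, triplicates.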
# [7] = molecular target: Thyrotropin receptor (Homo sapiens) (UniProt P16473); assay: qHTS assay to identify small molecule antagonists of the thyroid stimulating hormone receptor (TSHR) signaling pathway (AID 1259385; calls by dose curve; further: nearly all actives have a fitted effect of over 20% in size); conditions: TSHR-HEK293 cAMP HTRF, TSH-stimulated antagonist mode; series mostly up to 92.4 µM
# Sequence of Thyrotropin receptor (Homo sapiens) (P16473 whole entry, looked up): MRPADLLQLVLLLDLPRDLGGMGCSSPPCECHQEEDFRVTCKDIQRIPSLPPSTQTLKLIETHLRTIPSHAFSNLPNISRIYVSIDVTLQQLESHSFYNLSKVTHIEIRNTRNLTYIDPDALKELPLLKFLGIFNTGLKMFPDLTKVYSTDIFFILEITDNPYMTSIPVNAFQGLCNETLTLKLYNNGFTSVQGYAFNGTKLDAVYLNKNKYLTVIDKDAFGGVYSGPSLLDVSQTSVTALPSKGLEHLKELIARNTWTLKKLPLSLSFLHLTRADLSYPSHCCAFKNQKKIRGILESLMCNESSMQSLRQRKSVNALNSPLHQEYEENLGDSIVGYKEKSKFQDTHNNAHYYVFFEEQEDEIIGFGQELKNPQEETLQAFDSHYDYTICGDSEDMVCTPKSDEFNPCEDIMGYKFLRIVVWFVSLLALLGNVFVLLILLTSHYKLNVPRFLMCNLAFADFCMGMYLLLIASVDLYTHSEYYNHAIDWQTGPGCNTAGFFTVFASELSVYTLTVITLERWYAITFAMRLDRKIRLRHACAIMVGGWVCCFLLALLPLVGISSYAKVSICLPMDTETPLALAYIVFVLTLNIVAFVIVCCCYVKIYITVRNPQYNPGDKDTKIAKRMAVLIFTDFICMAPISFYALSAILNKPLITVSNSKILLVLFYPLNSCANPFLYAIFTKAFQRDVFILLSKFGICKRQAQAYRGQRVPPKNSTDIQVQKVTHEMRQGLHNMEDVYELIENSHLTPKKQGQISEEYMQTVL
# Summary of the method: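 TSHR-HEK293 cells (800/well) plated 18 h, then compounds with Ro20-1724 and TSH at 1.5 ng/mL final, 30 min at room temperature. cAMP quantified by HTRF (cAMP-d2/anti-cAMP-cryptate, 1 h); 15 concentrations in triplicate.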
# [8] = molecular target: Estrogen receptor (Homo sapiens) (UniProt P03372); assay: qHTS assay to identify small molecule agonists of the estrogen receptor alpha (ER-alpha) signaling pathway in the presence of an antagonist (AID 1259383; calls by dose curve; further: top concentration of the series differs between compounds; nearly all actives have a fitted effect of over 15% in size); conditions: VM7Luc4E2 cells, ERE-luciferase, +ICI-182,780, 22 h; series mostly up to 92.4 µM
# Sequence of Estrogen receptor (Homo sapiens) (P03372 whole entry, looked up): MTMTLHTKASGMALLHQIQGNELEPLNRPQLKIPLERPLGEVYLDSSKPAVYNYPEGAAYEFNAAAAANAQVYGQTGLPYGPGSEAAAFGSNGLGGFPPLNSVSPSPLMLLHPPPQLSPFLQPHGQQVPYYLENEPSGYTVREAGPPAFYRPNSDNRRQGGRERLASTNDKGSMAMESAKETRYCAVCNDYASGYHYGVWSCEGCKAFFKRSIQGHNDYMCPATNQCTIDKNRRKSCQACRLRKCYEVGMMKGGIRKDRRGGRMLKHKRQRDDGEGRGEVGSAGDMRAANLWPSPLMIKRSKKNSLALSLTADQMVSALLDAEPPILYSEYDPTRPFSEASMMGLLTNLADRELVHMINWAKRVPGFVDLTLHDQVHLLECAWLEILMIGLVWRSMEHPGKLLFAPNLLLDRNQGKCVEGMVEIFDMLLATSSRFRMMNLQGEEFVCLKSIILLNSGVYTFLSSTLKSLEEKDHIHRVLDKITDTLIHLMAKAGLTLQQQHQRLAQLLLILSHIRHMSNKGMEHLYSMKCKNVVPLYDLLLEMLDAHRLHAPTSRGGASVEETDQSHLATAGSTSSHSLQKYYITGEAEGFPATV
# Summary of the method: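 Agonist-mode confirmation run in the presence of 10.0nM (final) ICI-182,780 antagonist. The reporter was ERE-driven luciferase in VM7Luc4E2 cells, grown in charcoal-stripped serum. Cells were exposed to 15-concentration compound series for 22hr, then ONE-Glo luminescence was read.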
# [9] = molecular target: Androgen receptor (Homo sapiens) (UniProt P10275); assay: qHTS assay to identify small molecule agonists of the androgen receptor (AR) signaling pathway in the presence of an antagonist (AID 1259381; calls by dose curve; further: nearly all actives have a fitted effect of over 15% in size); conditions: MDA-kb2 MMTV-luciferase, AR agonist + nilutamide, 16 h; series mostly up to 92.4 µM
# Sequence of Androgen receptor (Homo sapiens) (P10275 whole entry, looked up): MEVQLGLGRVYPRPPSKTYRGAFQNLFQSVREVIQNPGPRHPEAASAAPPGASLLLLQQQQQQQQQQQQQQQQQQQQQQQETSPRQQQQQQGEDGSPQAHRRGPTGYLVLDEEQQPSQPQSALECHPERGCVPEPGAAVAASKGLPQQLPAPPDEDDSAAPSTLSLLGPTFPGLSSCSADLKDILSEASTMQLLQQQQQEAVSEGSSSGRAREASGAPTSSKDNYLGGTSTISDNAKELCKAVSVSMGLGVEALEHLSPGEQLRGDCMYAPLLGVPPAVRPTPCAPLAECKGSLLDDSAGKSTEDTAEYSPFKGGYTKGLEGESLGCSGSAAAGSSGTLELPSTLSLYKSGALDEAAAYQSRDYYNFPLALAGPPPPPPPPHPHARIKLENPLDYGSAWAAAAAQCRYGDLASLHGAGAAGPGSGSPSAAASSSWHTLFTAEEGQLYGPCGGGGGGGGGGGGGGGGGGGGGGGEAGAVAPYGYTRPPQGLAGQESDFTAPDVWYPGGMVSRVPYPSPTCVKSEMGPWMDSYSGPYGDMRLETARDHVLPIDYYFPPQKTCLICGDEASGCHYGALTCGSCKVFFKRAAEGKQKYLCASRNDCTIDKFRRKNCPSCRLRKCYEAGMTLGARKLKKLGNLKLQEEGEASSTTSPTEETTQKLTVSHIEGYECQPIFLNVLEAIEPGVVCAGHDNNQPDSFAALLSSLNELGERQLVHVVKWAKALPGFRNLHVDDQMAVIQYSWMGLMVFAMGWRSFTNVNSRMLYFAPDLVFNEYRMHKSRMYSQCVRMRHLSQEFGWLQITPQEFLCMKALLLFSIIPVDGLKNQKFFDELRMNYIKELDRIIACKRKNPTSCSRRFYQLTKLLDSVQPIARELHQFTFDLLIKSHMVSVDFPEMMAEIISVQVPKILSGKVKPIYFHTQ
# Summary of the method: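 Agonist-mode confirmation run against 3.0 uM final nilutamide: compounds titrated at 15 concentrations onto MDA-kb2 MMTV-luciferase reporter cells. Luminescence measured with ONE-Glo following 16 hr incubation, 37C, 0% CO2.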
# [10] = molecular target: Estrogen receptor beta (Homo sapiens) (UniProt Q92731); assay: qHTS assay to identify small molecule antagonists of the estrogen receptor beta (ER-beta) signaling pathway (AID 1259378; active means well fitted inhibition curve with a large enough effect in the signal ratio in the repeat runs, not every such curve was filed as active; the % refers to the signal ratio); conditions: ER-beta-UAS-bla HEK293T, beta-lactamase FRET ratio, 16 h; series mostly up to 92.4 µM
# Summary of the method: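 ER-beta-UAS-bla HEK293T cells in 2% charcoal-stripped FBS medium treated with compound plus 1nM final 17-beta-estradiol for 16 hr at 37C. Beta-lactamase reporter read by FRET substrate fluorescence after 2 hours at room temperature.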
SMILES,Potency [1],Potency [2],Potency [3],Potency [4],outcome [5],outcome [6],outcome [7],outcome [8],outcome [9],outcome [10]
O=[N+]([O-])c1ccc(Cl)cc1,42.9 µM (active) and inactive,inactive,inactive,inactive,inactive,inactive,inactive,,,
Cc1cc(O)ccc1Cl,inactive,inactive,inactive,inactive,inactive,,inactive,inactive,,
CC(C)CCCCCCOC(=O)c1ccccc1C(=O)OCCCCCCC(C)C,inactive,,inactive,inactive,inactive,,inactive,inactive,inactive,
C=C(C)C(=O)OCC(CC)CCCC (stereo not given),inactive,inactive,55.5 µM (active) and inactive,inactive,inactive,,inactive,inactive,,
O=C(O)COc1ccccc1,inactive,inactive,inactive,inactive,inactive,inactive,inactive,inactive,,
Nc1cc(Cl)cc(Cl)c1,inactive,inactive,inactive,inactive,inactive,inactive,inactive,,,
C=CC(=O)OCC(CC)CCCC (stereo not given),inactive,inactive,inactive,inactive,inactive,,inactive,,,
Oc1c(Br)cc(Br)cc1Br,inactive,inactive,inactive,21.7 µM (active) and inactive,inactive,,inactive,inactive,,
Nc1ncc([N+](=O)[O-])s1,inactive,inactive,inactive,inactive,inactive,,inactive,inactive,,
N#Cc1ccccn1,inactive,inactive,inactive,inactive,inactive,inactive,inactive,inactive,,
CCSC(=O)N1CCCCCC1,inactive,inactive,inactive,inactive,inactive,inactive,inactive,inactive,,
O=[N+]([O-])c1cc([As](=O)(O)O)ccc1O,inactive,inactive,inactive,inactive,inactive,,inactive,inactive,,
ClCCOCCCl,inactive,inactive,inactive,inactive,inactive,,inactive,,,
CN(C)C(=O)Nc1cccc(C(F)(F)F)c1,inactive,inactive,inactive,inactive,inactive,,inactive,,,
COP(=S)(OC)SCN1C(=O)c2ccccc2C1=O,54.5 µM (active),inactive,inactive,inactive,inactive,,inactive,,,
CN(C)NC(=O)CCC(=O)O,inactive,inactive,inactive,inactive,inactive,inactive,inactive,,,
O=C(O)C1C(C(=O)O)C2(Cl)C(Cl)=C(Cl)C1(Cl)C2(Cl)Cl (stereo not given),inactive,inactive,inactive,inactive,inactive,inactive,inactive,inactive,,
C[C@]12CC[C@H](O)CC1=CC[C@@H]1[C@@H]2CC[C@]2(C)C(=O)CC[C@@H]12,1.37 µM (active) and 19.3 µM (active),386 nM (active) and 473 nM (active),inactive,48.6 µM (active) and 27.3 µM (active),inactive,inactive,inactive,,,
CNCC(O)c1ccc(O)cc1 (stereo not given),inactive,inactive,inactive,inactive,inactive,inactive,inactive,inactive,,
Cl[C@H]1OCCO[C@@H]1Cl,inactive,,inactive,inactive,inactive,,inactive,,,
CCOP(=S)(OCC)Oc1cc(C)nc(C(C)C)n1,inactive,,inactive,inactive,inactive,inactive,inactive,,,
C/C=C/c1ccc2c(c1)OCO2,inactive,,inactive,inactive,inactive,inactive,inactive,,,
CCNc1nc(Cl)nc(NC(C)C)n1,,inactive,inactive,inactive,inactive,,inactive,inactive,,
Cc1ccc(N)cc1,inactive,,inactive,inactive,inactive,,inactive,,,
CCOP(=S)(OCC)Oc1ccc([N+](=O)[O-])cc1,inactive,,inactive,inactive,inactive,inactive,inactive,,,

SMILES,Potency [1],Potency [2],Potency [3],Potency [4],outcome [5],outcome [6],outcome [7],outcome [8],outcome [9],outcome [10]
Cc1cccc(N)c1,inactive,,inactive,inactive,inactive,,,inactive,,
COS(=O)(=O)OC,inactive,,inactive,inactive,inactive,,,inactive,,
O=[N+]([O-])c1ccc(Cl)c(Cl)c1,inactive,,inactive,inactive,inactive,,inactive,inactive,,
Cl/C=C/Cl,inactive,,inactive,inactive,inactive,inactive,inactive,inactive,,
Sc1ccccc1,inactive,,inactive,inactive,inactive,inactive,inactive,inactive,,
C[C@H]1C(=O)O[C@@H]2CCN3CC=C(COC(=O)[C@](C)(O)[C@]1(C)O)[C@H]23,inactive,,inactive,inactive,inactive,inactive,inactive,inactive,,
O=C(O)Cc1ccccc1,inactive,,inactive,inactive,inactive,,,inactive,,
Oc1ccc(Cl)cc1,inactive,,inactive,inactive,inactive,,inactive,,,
COc1nc(NC(C)C)nc(NC(C)C)n1,,inactive,inactive,inactive,inactive,,inactive,inactive,,inactive
CNC(=O)O/N=C/C(C)(C)SC,inactive,,inactive,inactive,inactive,,inactive,inactive,,
[N-]=[N+]=CC(=O)OC[C@H](N)C(=O)O,inactive,,inactive,inactive,inactive,,inactive,,,
CNC(=O)Oc1cccc2ccccc12,12.1 µM (active) and 9.44 µM (active),,inactive,inactive,inactive,inactive,inactive,inactive,,
Cc1ccc(N=C=O)cc1N=C=O,inactive,,inactive,34.3 µM (active) and inactive,inactive,,,,,
Cc1ccccc1N,inactive,,inactive,inactive,inactive,,inactive,,,
OCCCCO,inactive,,inactive,inactive,inactive,inactive,inactive,,,
CCCCCCCCCCCCCCCCCC(=O)O,17.1 µM (active) and inactive,,inactive,inactive,inactive,,,,,
ClC(Cl)c1ccccc1,inactive,,inactive,inactive,inactive,,,inactive,,
COc1cc(-c2ccc(N)c(OC)c2)ccc1N,6.78 µM (active) and 8.24 µM (active),,inactive and 52 µM (active),14.7 µM (active),inactive,,,,,
C=CCN=C=S,inactive,,inactive,inactive,inactive,inactive,inactive,inactive,,
O=C(O)CCCc1ccc(N(CCCl)CCCl)cc1,inactive,,inactive,inactive,inactive,,inactive,inactive,,
OCC(O)CCl (stereo not given),inactive,,inactive,inactive,inactive,,inactive,inactive,,
CN(C)C(=O)Cl,inactive,,inactive,inactive,inactive,,inactive,inactive,,
O=C/C=C/c1ccccc1,inactive,,inactive,inactive,inactive,,inactive,inactive,,
CCCOC(=O)c1ccccc1C(=O)OCCC,inactive,,inactive,inactive,inactive,,,inactive,,
O=P1(NCCCl)OCCCN1CCCl (stereo not given),inactive,,inactive,inactive,inactive,inactive,inactive,,,
